Among the data in paper PMC7862700, “An all-to-all approach to the identification of sequence-specific readers for epigenetic DNA modifications on cytosine” are binding signal values, retold here.

Experiment in all cases: DAPPL (digital affinity profiling via proximity ligation, sequencing); 10 mM Tris-HCl pH 7.5, 50 mM NaCl, 1 mM DTT, 4% glycerol, room temperature, 30 min; GST-TFs on glutathione beads, 16-mer random dsDNA library, 0.1% formaldehyde crosslink after washing; high values mean tight binding
In one test the target is T1, FEV (Homo sapiens, UniProt Q99581 1-238).
T1 sequence: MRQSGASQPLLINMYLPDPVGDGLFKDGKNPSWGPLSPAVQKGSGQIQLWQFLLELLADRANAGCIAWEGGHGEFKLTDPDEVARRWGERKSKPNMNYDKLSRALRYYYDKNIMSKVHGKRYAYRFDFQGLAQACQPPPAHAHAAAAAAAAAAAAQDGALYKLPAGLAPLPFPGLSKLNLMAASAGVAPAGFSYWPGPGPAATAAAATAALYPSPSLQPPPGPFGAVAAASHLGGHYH
The settings on record: protein: recombinant; tags: N-terminal GST; dsDNA, one strand shown. The method in brief:
(§1)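 Human transcription factors carrying a GST fusion were produced in yeast, bound to glutathione beads, tagged with DNA barcodes and pooled together with a tag-only sample. Each pool was held with 200 nmole of a random double-stranded 16-mer DNA library in Tris/NaCl/DTT/glycerol buffer for 30 min at room temperature, then washed, crosslinked in 0.1% formaldehyde, proximity-ligated with BsaI/T4 ligase (1 h, 37 °C), PCR-amplified and sequenced on an Illumina NextSeq500. Binding signal is the read frequency of each hexamer for a given factor divided by its frequency in the tag-only sample.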

For the next test, the target named is ETV5 (Homo sapiens, UniProt P41161 1-510). The note with it: protein: recombinant; tags: N-terminal GST; dsDNA, one strand shown. An outline of the steps:
as §1

Another test deals with HSF1 (Homo sapiens, UniProt Q00613 1-529). The settings on record: protein: recombinant; tags: N-terminal GST; chain copies: 3; dsDNA, one strand shown. The method in brief:
as §1

A further test addresses T2, SPIC (Homo sapiens, UniProt Q8N5J4 1-248).
T2 sequence: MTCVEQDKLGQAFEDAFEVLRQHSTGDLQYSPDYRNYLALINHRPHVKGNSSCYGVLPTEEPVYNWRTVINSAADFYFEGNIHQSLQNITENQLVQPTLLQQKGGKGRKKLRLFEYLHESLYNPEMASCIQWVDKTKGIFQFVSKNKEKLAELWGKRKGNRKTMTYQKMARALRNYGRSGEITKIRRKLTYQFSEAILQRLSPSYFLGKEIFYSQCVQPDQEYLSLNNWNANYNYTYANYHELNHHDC
The note with it: protein: recombinant; tags: N-terminal GST; dsDNA, one strand shown. The method in brief: as §1

The target of another test is ELF4 (Homo sapiens, UniProt Q99607 1-663). The settings on record: protein: recombinant; tags: N-terminal GST; dsDNA, one strand shown. The method in brief:
as §1

In a further test the target is T3, ELK4 (Homo sapiens, UniProt P28324-2 1-405).
T3 sequence: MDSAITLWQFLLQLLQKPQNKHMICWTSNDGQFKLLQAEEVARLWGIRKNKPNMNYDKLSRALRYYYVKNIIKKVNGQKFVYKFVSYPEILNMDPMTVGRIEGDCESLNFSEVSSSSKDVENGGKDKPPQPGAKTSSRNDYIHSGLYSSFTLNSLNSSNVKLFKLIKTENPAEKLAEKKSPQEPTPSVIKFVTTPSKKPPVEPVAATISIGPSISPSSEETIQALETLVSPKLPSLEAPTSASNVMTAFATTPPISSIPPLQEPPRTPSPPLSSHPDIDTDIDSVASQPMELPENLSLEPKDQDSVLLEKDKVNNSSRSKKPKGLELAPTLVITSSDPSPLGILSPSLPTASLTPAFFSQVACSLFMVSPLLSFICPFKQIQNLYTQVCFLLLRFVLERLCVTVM
The note with it: protein: recombinant; tags: N-terminal GST; dsDNA, one strand shown. An outline of the steps: as §1

Another test addresses T4, ETV2 (Homo sapiens, UniProt O00321 1-342).
T4 sequence: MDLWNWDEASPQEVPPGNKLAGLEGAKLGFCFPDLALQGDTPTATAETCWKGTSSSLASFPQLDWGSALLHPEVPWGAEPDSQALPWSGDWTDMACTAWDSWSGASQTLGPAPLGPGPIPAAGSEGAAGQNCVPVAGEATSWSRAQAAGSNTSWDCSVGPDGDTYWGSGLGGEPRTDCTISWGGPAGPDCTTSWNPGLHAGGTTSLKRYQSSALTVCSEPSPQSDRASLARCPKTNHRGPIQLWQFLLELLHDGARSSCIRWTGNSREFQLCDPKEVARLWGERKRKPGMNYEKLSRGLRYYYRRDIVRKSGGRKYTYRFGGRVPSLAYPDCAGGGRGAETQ
The settings on record: protein: recombinant; tags: N-terminal GST; dsDNA, one strand shown. An outline of the steps: as §1

For the next test, the target named is T5, ELF3 (Homo sapiens, UniProt P78545 1-371).
T5 sequence: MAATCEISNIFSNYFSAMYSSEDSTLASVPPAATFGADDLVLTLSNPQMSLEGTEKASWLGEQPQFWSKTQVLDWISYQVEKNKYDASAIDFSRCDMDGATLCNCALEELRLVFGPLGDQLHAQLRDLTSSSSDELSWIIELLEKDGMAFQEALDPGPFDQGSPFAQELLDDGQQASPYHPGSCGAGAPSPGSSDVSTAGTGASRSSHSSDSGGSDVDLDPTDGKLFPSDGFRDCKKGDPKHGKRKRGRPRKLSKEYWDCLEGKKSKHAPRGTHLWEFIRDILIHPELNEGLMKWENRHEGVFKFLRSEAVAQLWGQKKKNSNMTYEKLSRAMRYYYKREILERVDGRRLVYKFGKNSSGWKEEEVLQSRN
The settings on record: protein: recombinant; tags: N-terminal GST; dsDNA, one strand shown. The method in brief: as §1

The next test addresses CRX (Homo sapiens, UniProt O43186 1-299). The note with it: protein: recombinant; tags: N-terminal GST; dsDNA, one strand shown. The method in brief:
as §1

In the next test the target is ETV1 (Homo sapiens, UniProt P50549 1-477). The settings on record: protein: recombinant; tags: N-terminal GST; dsDNA, one strand shown. An outline of the steps: as §1
A further test addresses T6, ERF (Homo sapiens, UniProt P50548 1-548).
T6 sequence: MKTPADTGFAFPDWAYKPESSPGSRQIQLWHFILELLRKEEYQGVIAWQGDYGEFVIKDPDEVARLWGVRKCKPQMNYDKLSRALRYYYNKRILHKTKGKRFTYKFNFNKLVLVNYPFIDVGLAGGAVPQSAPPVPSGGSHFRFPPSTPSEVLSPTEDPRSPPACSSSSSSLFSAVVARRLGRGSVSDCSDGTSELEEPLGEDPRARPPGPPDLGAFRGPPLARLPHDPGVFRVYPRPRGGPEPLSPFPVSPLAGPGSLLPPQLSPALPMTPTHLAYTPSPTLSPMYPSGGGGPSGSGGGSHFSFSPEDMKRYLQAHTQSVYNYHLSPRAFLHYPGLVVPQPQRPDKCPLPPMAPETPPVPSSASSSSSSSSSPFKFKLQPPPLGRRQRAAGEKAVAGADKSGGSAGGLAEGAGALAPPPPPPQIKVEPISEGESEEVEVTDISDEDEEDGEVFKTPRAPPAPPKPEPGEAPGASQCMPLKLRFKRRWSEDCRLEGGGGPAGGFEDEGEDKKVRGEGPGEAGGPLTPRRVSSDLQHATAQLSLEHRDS
The settings on record: protein: recombinant; tags: N-terminal GST; dsDNA, one strand shown. An outline of the steps:
as §1

The target in a further test is T7, ETV3L (Homo sapiens, UniProt Q6ZN32 1-361).
T7 sequence: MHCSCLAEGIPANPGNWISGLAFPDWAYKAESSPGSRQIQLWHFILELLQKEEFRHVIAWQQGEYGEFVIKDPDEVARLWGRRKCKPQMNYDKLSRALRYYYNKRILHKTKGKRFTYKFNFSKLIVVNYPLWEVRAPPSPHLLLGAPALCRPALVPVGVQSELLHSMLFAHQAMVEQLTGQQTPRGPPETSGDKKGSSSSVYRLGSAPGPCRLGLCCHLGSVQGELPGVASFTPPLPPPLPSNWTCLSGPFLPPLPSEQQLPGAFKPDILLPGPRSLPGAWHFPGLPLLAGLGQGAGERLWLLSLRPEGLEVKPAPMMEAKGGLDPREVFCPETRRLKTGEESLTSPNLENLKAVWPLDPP
The note with it: protein: recombinant; tags: N-terminal GST; dsDNA, one strand shown. An outline of the steps:
as §1

The target in the next test is T8, ETS2 (Homo sapiens, UniProt P15036 1-469).
T8 sequence: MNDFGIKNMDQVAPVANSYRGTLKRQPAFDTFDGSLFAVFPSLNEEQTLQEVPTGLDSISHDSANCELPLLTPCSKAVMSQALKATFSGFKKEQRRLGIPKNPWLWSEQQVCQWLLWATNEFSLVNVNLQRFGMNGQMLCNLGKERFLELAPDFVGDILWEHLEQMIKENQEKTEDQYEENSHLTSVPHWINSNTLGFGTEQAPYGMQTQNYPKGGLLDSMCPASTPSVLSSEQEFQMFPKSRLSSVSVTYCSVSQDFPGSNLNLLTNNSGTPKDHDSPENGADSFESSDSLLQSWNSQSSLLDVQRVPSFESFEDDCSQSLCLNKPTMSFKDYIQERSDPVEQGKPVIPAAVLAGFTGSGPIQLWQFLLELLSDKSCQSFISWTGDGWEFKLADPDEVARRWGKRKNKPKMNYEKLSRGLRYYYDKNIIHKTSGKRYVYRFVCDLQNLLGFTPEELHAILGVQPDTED
The settings on record: protein: recombinant; tags: N-terminal GST; dsDNA, one strand shown. An outline of the steps:
as §1

The target in another test is T9, SPDEF (Homo sapiens, UniProt O95238 1-335).
T9 sequence: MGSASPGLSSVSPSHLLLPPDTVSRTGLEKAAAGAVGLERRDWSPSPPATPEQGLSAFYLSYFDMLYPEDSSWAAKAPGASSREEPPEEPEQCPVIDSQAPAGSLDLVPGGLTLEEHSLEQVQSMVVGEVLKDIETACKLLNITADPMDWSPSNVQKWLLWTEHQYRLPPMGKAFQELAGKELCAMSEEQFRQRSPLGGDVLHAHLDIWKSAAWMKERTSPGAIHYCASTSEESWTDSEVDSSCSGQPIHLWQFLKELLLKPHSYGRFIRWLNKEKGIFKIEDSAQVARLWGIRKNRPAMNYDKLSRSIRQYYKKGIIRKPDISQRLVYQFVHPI
The note with it: protein: recombinant; tags: N-terminal GST; dsDNA, one strand shown. The method in brief:
as §1

A further test addresses T10, ETV7 (Homo sapiens, UniProt Q9Y603 1-341).
T10 sequence: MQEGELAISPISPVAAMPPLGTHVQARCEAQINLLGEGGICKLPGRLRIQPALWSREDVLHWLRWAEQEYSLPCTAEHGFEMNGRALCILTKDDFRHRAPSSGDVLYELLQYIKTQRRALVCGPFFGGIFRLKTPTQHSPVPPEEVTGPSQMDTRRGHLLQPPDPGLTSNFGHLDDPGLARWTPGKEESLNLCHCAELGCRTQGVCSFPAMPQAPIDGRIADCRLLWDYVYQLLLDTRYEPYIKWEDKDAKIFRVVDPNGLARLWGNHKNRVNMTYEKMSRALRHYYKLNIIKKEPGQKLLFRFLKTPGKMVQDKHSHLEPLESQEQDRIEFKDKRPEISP
The settings on record: protein: recombinant; tags: N-terminal GST; dsDNA, one strand shown. The method in brief: as §1

The next test deals with T11, ELF5 (Homo sapiens, UniProt Q9UKW6-2 1-255).
T11 sequence: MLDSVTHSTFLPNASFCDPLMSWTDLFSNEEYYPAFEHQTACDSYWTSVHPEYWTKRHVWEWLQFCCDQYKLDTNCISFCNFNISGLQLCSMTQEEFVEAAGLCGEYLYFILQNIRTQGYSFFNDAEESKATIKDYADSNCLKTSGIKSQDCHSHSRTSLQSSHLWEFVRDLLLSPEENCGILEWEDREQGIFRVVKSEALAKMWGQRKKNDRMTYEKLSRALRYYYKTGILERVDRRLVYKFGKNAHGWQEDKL
The settings on record: protein: recombinant; tags: N-terminal GST; dsDNA, one strand shown. An outline of the steps:
as §1

The target in a further test is T12, ETV3 (Homo sapiens, UniProt P41162-2 1-143).
T12 sequence: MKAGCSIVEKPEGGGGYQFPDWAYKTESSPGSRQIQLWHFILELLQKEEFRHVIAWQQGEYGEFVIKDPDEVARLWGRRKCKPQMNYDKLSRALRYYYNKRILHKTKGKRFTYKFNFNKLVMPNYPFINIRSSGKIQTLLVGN
The settings on record: protein: recombinant; tags: N-terminal GST; dsDNA, one strand shown. The method in brief: as §1

The target of the next test is ETV6 (Homo sapiens, UniProt P41212 1-452). The settings on record: protein: recombinant; tags: N-terminal GST; dsDNA, one strand shown. An outline of the steps:
as §1

Chain of ETV1 (P50549 whole entry): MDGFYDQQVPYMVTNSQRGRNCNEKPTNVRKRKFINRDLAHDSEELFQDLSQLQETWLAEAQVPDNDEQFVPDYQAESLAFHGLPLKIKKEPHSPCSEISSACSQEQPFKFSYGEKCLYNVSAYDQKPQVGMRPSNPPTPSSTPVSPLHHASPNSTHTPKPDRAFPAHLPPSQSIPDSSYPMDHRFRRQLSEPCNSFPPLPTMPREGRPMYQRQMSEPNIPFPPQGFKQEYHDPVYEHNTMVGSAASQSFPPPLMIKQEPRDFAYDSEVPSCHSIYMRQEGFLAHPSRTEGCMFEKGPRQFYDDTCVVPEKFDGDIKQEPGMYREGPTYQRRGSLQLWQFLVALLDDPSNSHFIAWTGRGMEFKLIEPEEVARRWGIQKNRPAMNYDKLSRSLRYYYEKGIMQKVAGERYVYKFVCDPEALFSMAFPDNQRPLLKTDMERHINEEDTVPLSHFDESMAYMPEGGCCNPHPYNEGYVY
Chain of HSF1 (Q00613 whole entry): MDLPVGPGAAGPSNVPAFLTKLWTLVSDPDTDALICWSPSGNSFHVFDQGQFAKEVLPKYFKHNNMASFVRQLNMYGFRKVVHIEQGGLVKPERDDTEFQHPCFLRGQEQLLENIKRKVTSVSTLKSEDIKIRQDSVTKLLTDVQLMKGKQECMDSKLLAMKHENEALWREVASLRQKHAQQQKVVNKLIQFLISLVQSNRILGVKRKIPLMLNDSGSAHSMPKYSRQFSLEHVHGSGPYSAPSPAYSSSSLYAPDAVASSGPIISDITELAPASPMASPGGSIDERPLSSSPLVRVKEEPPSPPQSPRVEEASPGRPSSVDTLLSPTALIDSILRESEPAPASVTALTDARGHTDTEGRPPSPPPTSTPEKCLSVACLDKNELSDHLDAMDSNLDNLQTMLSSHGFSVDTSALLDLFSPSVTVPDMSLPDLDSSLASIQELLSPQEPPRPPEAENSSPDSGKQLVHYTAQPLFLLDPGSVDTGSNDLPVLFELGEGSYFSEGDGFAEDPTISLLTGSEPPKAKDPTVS
Chain of CRX (O43186 whole entry): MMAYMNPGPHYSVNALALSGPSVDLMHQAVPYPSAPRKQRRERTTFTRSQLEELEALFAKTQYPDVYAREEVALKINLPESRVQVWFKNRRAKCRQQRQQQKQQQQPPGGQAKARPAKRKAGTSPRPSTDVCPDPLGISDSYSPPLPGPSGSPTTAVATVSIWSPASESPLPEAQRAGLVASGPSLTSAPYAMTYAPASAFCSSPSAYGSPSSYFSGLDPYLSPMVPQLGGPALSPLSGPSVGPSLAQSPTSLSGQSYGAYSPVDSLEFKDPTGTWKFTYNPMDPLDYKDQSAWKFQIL
Chain of ETV5 (P41161 whole entry): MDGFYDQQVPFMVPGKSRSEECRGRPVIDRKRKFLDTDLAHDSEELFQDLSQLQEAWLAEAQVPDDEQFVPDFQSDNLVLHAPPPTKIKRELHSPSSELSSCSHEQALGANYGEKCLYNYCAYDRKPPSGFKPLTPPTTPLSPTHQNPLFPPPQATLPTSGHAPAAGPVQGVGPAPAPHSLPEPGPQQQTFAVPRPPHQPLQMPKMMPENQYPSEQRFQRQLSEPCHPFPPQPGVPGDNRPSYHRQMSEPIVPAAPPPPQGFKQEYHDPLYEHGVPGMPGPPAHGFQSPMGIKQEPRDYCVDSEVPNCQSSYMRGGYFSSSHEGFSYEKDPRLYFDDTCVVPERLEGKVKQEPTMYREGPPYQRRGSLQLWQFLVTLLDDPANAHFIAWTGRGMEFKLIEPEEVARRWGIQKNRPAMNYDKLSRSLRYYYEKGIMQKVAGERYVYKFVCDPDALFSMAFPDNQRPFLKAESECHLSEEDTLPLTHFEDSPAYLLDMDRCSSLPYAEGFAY
Chain of ETV6 (P41212 whole entry): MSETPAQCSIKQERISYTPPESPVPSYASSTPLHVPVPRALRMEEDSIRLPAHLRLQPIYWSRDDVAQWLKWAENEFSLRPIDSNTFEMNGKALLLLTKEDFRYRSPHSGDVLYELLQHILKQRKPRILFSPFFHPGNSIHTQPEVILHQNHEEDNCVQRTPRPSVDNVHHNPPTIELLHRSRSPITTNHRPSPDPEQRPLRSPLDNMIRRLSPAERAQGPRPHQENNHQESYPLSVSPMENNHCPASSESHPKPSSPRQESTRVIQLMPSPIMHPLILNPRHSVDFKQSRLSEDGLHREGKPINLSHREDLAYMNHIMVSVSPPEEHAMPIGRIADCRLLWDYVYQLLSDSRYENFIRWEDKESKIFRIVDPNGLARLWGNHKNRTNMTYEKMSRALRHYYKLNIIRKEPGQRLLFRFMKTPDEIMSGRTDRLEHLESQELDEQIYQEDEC
Chain of ELF4 (Q99607 whole entry): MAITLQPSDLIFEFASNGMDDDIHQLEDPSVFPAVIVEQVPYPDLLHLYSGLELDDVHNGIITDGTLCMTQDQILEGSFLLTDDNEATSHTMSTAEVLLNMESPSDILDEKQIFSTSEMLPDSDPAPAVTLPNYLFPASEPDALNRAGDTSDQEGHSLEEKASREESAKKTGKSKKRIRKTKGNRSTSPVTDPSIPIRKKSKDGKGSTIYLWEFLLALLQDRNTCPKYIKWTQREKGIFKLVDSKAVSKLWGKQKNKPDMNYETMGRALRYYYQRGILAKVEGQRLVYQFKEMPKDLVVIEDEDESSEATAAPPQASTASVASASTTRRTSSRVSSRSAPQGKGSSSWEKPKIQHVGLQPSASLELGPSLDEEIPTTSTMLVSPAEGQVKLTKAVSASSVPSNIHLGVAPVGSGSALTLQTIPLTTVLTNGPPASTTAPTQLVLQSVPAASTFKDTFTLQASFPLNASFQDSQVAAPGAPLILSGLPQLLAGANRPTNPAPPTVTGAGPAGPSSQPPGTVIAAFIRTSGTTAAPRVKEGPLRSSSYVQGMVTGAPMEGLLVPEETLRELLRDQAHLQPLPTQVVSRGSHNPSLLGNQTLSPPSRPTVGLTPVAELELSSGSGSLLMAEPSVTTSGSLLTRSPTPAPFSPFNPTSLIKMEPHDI

On to CTACTG, for which the binding signal in the test with FEV is 1.33 fold enrichment (6-mer frequency, TF over GST control); with ETV5, 1.35 fold enrichment (6-mer frequency, TF over GST control); with HSF1 it was 1.24 fold enrichment (6-mer frequency, TF over GST control); in the test with SPIC, 1.32 fold enrichment (6-mer frequency, TF over GST control); with ELF4, 1.26 fold enrichment (6-mer frequency, TF over GST control); with ELK4 it was 1.26 fold enrichment (6-mer frequency, TF over GST control). For the same sequence, the binding signal in the test with ETV2 is 1.4 fold enrichment (6-mer frequency, TF over GST control); with ELF3, 1.3 fold enrichment (6-mer frequency, TF over GST control); with CRX, 1.08 fold enrichment (6-mer frequency, TF over GST control); with ETV1, 1.3 fold enrichment (6-mer frequency, TF over GST control); with ERF, 1.4 fold enrichment (6-mer frequency, TF over GST control); in the test with ETV3L it was 1.37 fold enrichment (6-mer frequency, TF over GST control). The binding signal with ETS2 was 1.34 fold enrichment (6-mer frequency, TF over GST control); with SPDEF, 1.21 fold enrichment (6-mer frequency, TF over GST control); in the test with ETV7, 1.26 fold enrichment (6-mer frequency, TF over GST control); in the test with ELF5, 1.32 fold enrichment (6-mer frequency, TF over GST control); with ETV3, 1.16 fold enrichment (6-mer frequency, TF over GST control); in the test with ETV6 it was 1.24 fold enrichment (6-mer frequency, TF over GST control).
